Screening results as filed in PubChem.
Compounds with a hit are over-represented: about 2.4% of the library has one in this group of screens.
CHO-K1 Ca antag – counter-screen for M1 antagonists: effect in parental CHO-K1 cells. ATP-induced calcium, Fluo-8 fluorescence. inhibition, % at 3 µM. 360,000 compounds, 0.6% hits;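 active = inhibition above a per-plate cutoff, the plate's mean sample inhibition plus 3 SD, cut at about 24% in these data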;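 note: 0% = DMSO plus EC80 ATP and 100% = DMSO alone without ATP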
CHRM1 antagonist – human M1 muscarinic receptor antagonists, primary screen, CHO-K1 cells, Fluo-8 calcium fluorescence, 1536-well; Muscarinic acetylcholine receptor M1 (Homo sapiens), P11229; CHO-K1 hM1, ACh EC80 antagonist; inhibition, % at 3 µM; 360,000 compounds, 1.3% hits; AID 588852, 2011;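 active = percent inhibition above its own plate's cutoff, namely the mean of that plate's compound wells plus 3 SD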;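 note: peak over basal fluorescence ratio during 140 s after agonist addition; 0% = ACh EC80 plus DMSO and 100% = DMSO alone without agonist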
Target sequence (P11229 whole entry, looked up): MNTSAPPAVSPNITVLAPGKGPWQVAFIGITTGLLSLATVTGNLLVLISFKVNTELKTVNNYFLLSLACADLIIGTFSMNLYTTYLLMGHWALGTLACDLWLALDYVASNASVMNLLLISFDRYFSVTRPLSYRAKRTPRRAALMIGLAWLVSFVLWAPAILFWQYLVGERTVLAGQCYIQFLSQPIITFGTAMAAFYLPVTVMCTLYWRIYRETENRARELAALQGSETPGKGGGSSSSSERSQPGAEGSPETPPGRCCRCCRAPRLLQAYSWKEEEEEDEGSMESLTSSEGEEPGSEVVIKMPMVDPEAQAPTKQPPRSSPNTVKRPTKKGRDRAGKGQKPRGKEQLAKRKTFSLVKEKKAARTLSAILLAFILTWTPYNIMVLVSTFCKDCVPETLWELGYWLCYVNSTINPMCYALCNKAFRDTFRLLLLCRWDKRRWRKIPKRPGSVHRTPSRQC
M1 PAM – human M1 muscarinic receptor positive allosteric modulators, primary screen, CHO-K1 cells, Fluo-8 calcium fluorescence, 1536-well | Muscarinic acetylcholine receptor M1 (Homo sapiens), P11229 | CHO-K1 hM1, ACh EC20; 0% = ACh EC20, 100% = maximal ACh | activation, % at 3 µM | 360,000 compounds, 0.088% hits | AID 588819, 2011; in the data active = activation above about 19%, passing the limit was not always enough
M1 ag parental – counter-screen for M1 agonists: effect in parental CHO-K1 cells; Fluo-8 calcium fluorescence; scaled to maximal ATP response, vehicle zero; activation, % at 3 µM; 360,000 compounds, 0.48% hits; in the data active = activation above about 15%;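 note: untransfected CHO-K1 host cells lacking M1 receptor as counterscreen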
M1 ag – human M1 muscarinic receptor agonists, primary screen, Fluo-8 calcium fluorescence, CHO-K1 cells, HTS | Muscarinic acetylcholine receptor M1 (Homo sapiens), P11229 | CHO-K1 hM1, agonist mode; 0% DMSO, 100% acetylcholine EC100 | activation, % at 3 µM | 360,000 compounds, 0.33% hits | AID 588814, 2011;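 active = activation above the run's mean compound activation plus 3 SD, cut at about 16% in these data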;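 note: peak over basal fluorescence ratio within a 140 s kinetic read after compound addition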
CHO-K1 Ca PAM – nonselective calcium activators in parental CHO-K1 cells, primary screen, counter-screen for M1 PAM project, cell-based, Fluo-8 calcium fluorescence, full deck, 1536-well. ATP EC20; 0% at ATP EC20, 100% at ATP max. activation, % at 3 µM. 360,000 compounds, 0.02% hits. AID 602247, 2012;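 active = activation above the run cutoff, the mean activation of all test compounds plus 3 SD, cut at about 40% in these data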;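 note: peak over basal fluorescence ratio in a 140 s read after ATP addition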
Starred values were filed as active, the others as inactive.

SMILES | CHO-K1 Ca antag | CHRM1 antagonist | M1 PAM | M1 ag parental | M1 ag | CHO-K1 Ca PAM
Cc1ccc(S(=O)(=O)NCC(=O)OCCOc2cccc(Cl)c2)cc1 | -7 | 3 | 0 | 0 | -4 | -4
CC(C)(C)c1ccc(C(=O)NC(CC(=O)O)c2ccc(OC3CCCC3)cc2)cc1 (stereo not drawn) | -23 | -26 | 13 | 1 | -8 | 9
CCC1CCc2sc(C(=O)NCC(c3ccccc3OC)N3CCCC3)cc2C1 (stereo not drawn) | -14 | 43* | -21 | 1 | -6 | 8
Cc1cc(O)ccc1C1(c2ccc(O)cc2C)OC(=O)c2ccccc21 | 13 | -27 | 6 | 6 | 15 | 10
Cn1c(N2CCCC2)nc2c1c(=O)n(Cc1ccc(Cl)cc1)c(=O)n2C | 23 | 8 | -3 | 0 | -3 | -6
NS(=O)(=O)c1ccc(-c2ccc(/C=N/Nc3ccc(C(=O)O)cc3)o2)cc1 | -17 | -17 | 8 | 1 | 0 | 24
Cc1ccc(-c2c[n+](CC(=O)N3c4ccccc4Sc4ccccc43)c3n2CCC3)cc1 | 23 | 100* | -25 | -1 | -7 | -10
CCN=C1SC(C(=O)Nc2ccc(OCC)cc2)CC(=O)N1CC (stereo not drawn) | 4 | 17 | -13 | 6 | 2 | 8
CC(=O)c1c(C)[nH]c(C(=O)COC(=O)C2(C)CC2(Cl)Cl)c1C (stereo not drawn) | -7 | 20 | -14 | 20* | 1 | 2
O=C(CN1CCC(NC(=O)Nc2ccc(F)cc2)CC1)Nc1ccccc1[N+](=O)[O-] | -6 | 8 | -7 | 6 | -5 | -4
COc1ccc(C(=O)NC(=S)NNC(=O)c2c(-c3ccccc3)noc2C)cc1OC | -7 | -1 | 0 | 15 | 16 | -6
CCN(CC)CCSc1nnc2c3ccccc3n(Cc3ccccc3)c2n1 | -8 | 51* | -22 | 1 | -6 | 13
Cc1nc2nc(C)n(CCN3CCOCC3)c(=O)c2c(-c2cccc([N+](=O)[O-])c2)c1C(=O)CCCCCCCCCCN1CCC(c2ccccc2)(c2ccccc2)CC1 | 9 | 100* | -29 | 6 | -1 | 12
O=C(CCC1CCCN(Cc2ccc3c(c2)CCO3)C1)NCc1ccc(F)c(F)c1 (stereo not drawn) | 12 | 33* | -30 | 0 | -12 | -6
CCCN1C(=O)/C(=C/c2c(N3CCNC(=O)C3CC(=O)OCC)nc3c(C)cccn3c2=O)SC1=S (stereo not drawn) | 10 | 39* | -17 | 10 | 13 | -5
Nc1c(C(=O)c2ccccc2)sc2nsc(SCCN3CCCC3)c12 | 10 | 55* | -26 | 16* | 11 | 8
Cc1ccccc1NC(=O)COC(=O)c1ccc(S(C)(=O)=O)c([N+](=O)[O-])c1 | 4 | 4 | 4 | 0 | -4 | -9
Cc1ccc(CN2CC(C(=O)N3CCN(c4ccccc4Cl)CC3)CC2=O)cc1 (stereo not drawn) | -15 | -4 | 3 | 5 | -1 | 4
COC(=O)c1c(NC(=O)c2cccc([N+](=O)[O-])c2)sc(C(N)=O)c1C | 29* | 9 | -6 | -1 | -4 | -10
O=C(CNCc1ccc(Cl)cc1)Nc1cc(S(=O)(=O)N2CCCC2)ccc1Cl | -21 | -7 | 2 | 4 | -3 | 12
COc1ccc(-c2ccc(C(=O)NCc3ccc(F)c(F)c3)c3occc23)c(C)c1 | -11 | 3 | -4 | 3 | -5 | 15
CCOc1ccc(OCCNCc2ccc(OC(C)C(=O)N(C)C)c(OCC)c2)cc1 (stereo not drawn) | -2 | -1 | 2 | 1 | -1 | 10
CCOC(=O)C1=C(COC(=O)COc2ccc(C(C)=O)cc2)NC(=O)NC1C (stereo not drawn) | 2 | -2 | -2 | 5 | 1 | -15
CNS(=O)(=O)c1ccc(NC(=O)C2c3ccccc3Oc3ccccc32)cc1 | -8 | 1 | 9 | 3 | 7 | 34
CCc1nnc(NC(=O)C2CC(=O)N(c3ccc(C)cc3)C2)s1 (stereo not drawn) | 24* | 5 | 6 | -1 | -2 | 3
SMILES | CHO-K1 Ca antag | CHRM1 antagonist | M1 PAM | M1 ag parental | M1 ag | CHO-K1 Ca PAM
Cc1cc(N2CCCCCC2)nc(-c2ccccc2O)n1 | -8 | 11 | -9 | 0 | -5 | 9
COc1cccc(C(=O)NC2CCCc3c2cnn3-c2ccc(C)c(C)c2)c1OC (stereo not drawn) | 38* | 8 | -9 | 8 | -5 | -12
CCc1nc2ccc(C(=O)N3CCN(C)CC3)cn2c1N(C)CCCc1ccccc1 | -14 | 33* | -30 | 2 | -8 | 14
CC(C)(C)c1ccc(C(=O)OCCN2CCCCC2)cc1 | -14 | 45* | -30 | 10 | -7 | 12
CCn1c(=O)cc(SCC(=O)Nc2cccnc2)c2ccccc21 | 25* | 15 | -10 | 1 | -2 | -9
NC1=NN(c2c(Cl)cc(Cl)cc2Cl)C(=O)C1 | -4 | -14 | 7 | 0 | -3 | 15
COc1ccc2nc3c(cc2c1)c(NC(=O)C1CCCO1)nn3CC(C)C (stereo not drawn) | 26* | -2 | -5 | 1 | -2 | -7
CC(=O)Nc1ccc(S(=O)(=O)Nc2ccc(Cc3ccncc3)cc2)cc1 | 7 | 9 | -1 | 2 | -9 | 6
Cc1c(NC(=O)c2ccc(N(C)S(=O)(=O)c3ccccc3)cc2)c(=O)n(-c2ccccc2)n1C | -2 | 7 | -6 | 1 | -15 | -1
CCOC(=O)C1=C(C)N(CC(C)C)C(=O)/C1=C\c1ccc(OCC(=O)Nc2ccccc2)cc1 | -1 | 34* | -20 | 1 | -4 | 13
CCCCCCCCCCCCCCCC[n+]1cccc2ccccc21 | 12 | 47* | -25 | -1 | -13 | -1
CCCCNc1cc(C)nc(NCc2ccccc2)n1 | 26* | 30* | -10 | 10 | 3 | 0
COc1ccc(Cl)cc1NC(=O)c1nnn(CC(=O)Nc2ccc3c(c2)OCO3)c1N | -8 | -12 | 17 | 1 | 0 | 2
O=C(N/N=C/c1ccc(O)c(O)c1)c1ccc(CSc2cccc3cccnc23)cc1 | -1 | -2 | 4 | 0 | 24* | 12
CC[n+]1ccccc1/C=C1\Sc2ccc(C)cc2N1C | -15 | -10 | 12 | 0 | -10 | 7
COc1ccc(CCNC(=O)Cn2ccc3c(OC)cccc3c2=O)cc1OC | -5 | 2 | 0 | 6 | 1 | -12
O=C(COc1ccccc1)N1c2ccccc2Sc2ccccc21 | -12 | 15 | -16 | 2 | -9 | 22
COc1cc(C2SCC(=O)N2CCCN(C)C)cc(OC)c1OC (stereo not drawn) | 3 | 29* | -9 | 0 | 0 | 1
Cc1cc(C(=O)NCc2ccc3c(c2)OCO3)ccc1[N+](=O)[O-] | -12 | -2 | 4 | 23* | 4 | 8
